# Rab9 prom act – qHTS Assay for Rab9 Promoter Activators; Potency, µM (series often up to 9.22 µM), without a hit: at the highest dose activation, negative = inhibition, actives largely listed as activators; Huh7 Rab9 promoter-luciferase reporter, luminescence, 24 h; actives 2.8% (n = 320,000); further: % of control where 0% means no effect; nearly all actives have a fitted effect of over 60% in size
#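 Huh7 cells stably carrying a Rab9 promoter-luciferase reporter, 1500 cells per well in OP-MEM I with 10% FBS, treated with compound 24 hours at 37C. Luciferase activity read by luminescence after 10 minutes with Amplite reagent.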
# KinaseGlo FLuc – Counterscreen for Luciferase (Kinase-Glo TM) Inhibition. Luciferin 4-monooxygenase (Photuris pensylvanica), Q27757. Potency, µM (highest dose often 38.3 µM), for inactives: at the highest dose activity change, negative = inhibition, usual class: inhibitors. actives 0.28% (n = 200,000). Kinase-Glo luciferase, ATP luminescence, 8 min; further: on the % scale 0 is the no-effect control and ±100 the full control effect; nearly all actives have a fitted effect of over 60% in size
#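 Substrate mix (final 50 mM imidazole pH 7.2, 50 mM KCl, 7 mM MgCl2, 10 uM ATP, 0.01% Tween 20, 0.05% BSA) plus pin-tool compound, then Kinase-Glo detection mix; 8 min ambient, luminescence read.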
# NPC1 prom act – qHTS Assay for NPC1 Promoter Activators. Huh7 NPC1 promoter luciferase reporter, 24 h. Potency, µM (titrated, usually from 9.22 µM), for inactives: at the highest dose activation, usual class: activators. actives 2.4% (n = 320,000); further: % of control where 0% means no effect; nearly all actives have a fitted effect of over 60% in size
#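 Luciferase expression driven by the NPC1 promoter was measured in stably transfected Huh7 cells after a 24 h compound incubation, using a luciferase reagent and a luminescence read.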
# SMN2 splice up – qHTS Assay for Enhancers of SMN2 Splice Variant Expression; HEK293 SMN2-luciferase splicing reporter, luminescence, 30-36 h; Potency, µM (titrated, usually from 46.1 µM), inactives show top-dose activity change, positive = activation, most hits filed as activators; actives 2.8% (n = 210,000); AID 1458, 2008; further: % of control where 0% means no effect; nearly all actives have a fitted effect of over 55% in size
#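 HEK293 cells carry an SMN2 minigene-luciferase reporter in which exon 7 inclusion puts luciferase in frame. Cells were seeded at 2000 cells/well, attached for 10-12 hours, then exposed to compounds for 30-36 hours at 37C before ONE-Glo luminescence.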
# ELG1 genotoxic – qHTS screen for small molecules that induce genotoxicity in human embryonic kidney (HEK293T) cells expressing luciferase-tagged ELG1; actives 1.3% (n = 330,000); Potency, µM (doses to about 46 µM), without a hit: at the top dose activity change, positive = activation, hits mostly activators; HEK293T ELG1-luciferase reporter, luminescence, 16 h; further: % of control where 0% means no effect; nearly all actives have a fitted effect of over 60% in size
#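 Step 1: seed 2,000 HEK293T ELG1-luciferase cells per well. Step 2: add compound or DMSO, incubate 16 hr at 37 °C. Step 3: ONE-Glo, 30 min at room temperature, read luminescence.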
# FLuc modulator – qHTS profiling assay for firefly luciferase inhibitor/activator using purifed enzyme and Km concentrations of substrates (counterscreen for miR-21 project) | purified FLuc, Km substrates, luminescence inhibition | actives 6.9% (n = 360,000) | Luciferin 4-monooxygenase (Photinus pyralis), P08659 | Potency, µM (highest dose often 57.5 µM), for the others: top-dose activity change, negative = inhibition, most hits filed as inhibitors;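 further: plate controls were vehicle for no effect and reference inhibitor for full effect; nearly all actives have a fitted effect of over 55% in size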
# Target sequence (P08659 whole entry, looked up): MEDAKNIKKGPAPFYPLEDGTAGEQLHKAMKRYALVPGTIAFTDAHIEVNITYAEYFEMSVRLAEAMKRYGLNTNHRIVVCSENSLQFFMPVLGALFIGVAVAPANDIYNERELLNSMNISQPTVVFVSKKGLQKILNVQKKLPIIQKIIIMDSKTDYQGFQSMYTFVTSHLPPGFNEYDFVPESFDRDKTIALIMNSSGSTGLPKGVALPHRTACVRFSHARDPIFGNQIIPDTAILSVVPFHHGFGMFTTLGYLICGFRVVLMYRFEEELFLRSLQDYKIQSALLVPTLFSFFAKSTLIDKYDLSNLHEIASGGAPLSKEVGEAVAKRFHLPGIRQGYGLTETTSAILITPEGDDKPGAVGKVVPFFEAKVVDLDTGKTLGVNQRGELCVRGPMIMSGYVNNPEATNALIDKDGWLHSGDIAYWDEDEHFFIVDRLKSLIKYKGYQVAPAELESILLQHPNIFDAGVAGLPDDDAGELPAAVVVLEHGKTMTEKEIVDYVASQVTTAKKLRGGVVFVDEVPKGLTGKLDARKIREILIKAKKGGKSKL
#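 Biochemical qHTS of compounds, final roughly 60 µM downward over six points, against 10 nM purified firefly luciferase using Km concentrations of substrates (10 uM D-luciferin, 10 uM ATP) in Tris acetate pH 7.5 buffer; luminescence output.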
# Active calls of the source: *; ? = inconclusive; . = not tested or not shown; [ ] = remark or other dose. Most compounds without a hit are left out; they make up all but 7.4% or so of the library. The call rests on the fitted dose curve; in most records, active means well fitted curve in the direction sought with a large enough effect; inconclusive means small, poorly fitted or top-dose-only effect, or another doubt; inactive means no such curve, though single readings can be large; an effect the other way counts as inactive or inconclusive. Potency means the concentration at half of the fitted maximal effect.
SMILES,Rab9 prom act,KinaseGlo FLuc,NPC1 prom act,SMN2 splice up,ELG1 genotoxic,FLuc modulator
CCOC(=O)C1CCC(CN(Cc2ccc(OC)cc2)S(=O)(=O)c2ccc(F)c(C(=O)Nc3cc(Cl)ccc3OC)c2)CC1 (stereo not drawn),.,.,.,.,.,-1%
Cn1c(CN2CCCC2)nc2cc(NC(=O)Nc3ccccc3)ccc21,27%,3%,18%,?,?,0%[2.3 µM]
CCOC(=O)C1CCN(C(=O)CNC(=O)Cn2c(C)cc3ccccc3c2=O)CC1,-3%,.,2%,.,0%,0%
CCOC(=O)c1ccccc1NC(=O)c1nn(-c2ccc(C)cc2)c(=O)n(C)c1=O,.,.,.,.,.,0%
O=C(/C=C/c1ccccc1)NCCC1=CCCCC1,2.8µM*,0%,?,11µM*,?,9.5µM*
CC(=O)NCCc1nc2cc(NC(=O)c3ccc(Cl)cc3)ccc2n1C,1.1µM*,.,0.71µM*,.,5.8µM*,8.5µM*
CCC(=O)NCCc1nc2cc(NC(=O)c3cccc(Br)c3)ccc2n1C,.,.,.,.,.,21µM*
CCn1c(=O)n(CC)c2cc(N3CCCC3)c(NC(=O)c3cccc(Cl)c3)cc21,-9%,.,-6%,.,-10%,1%
CCC1SC(=NC(=O)c2ccc(Cl)c(Cl)c2)NC1=O (stereo not drawn),23%,-6%,23%,?,?,24µM*
Cc1cccc(Nc2nnc(SCC3CCCCO3)s2)c1 (stereo not drawn),2.8µM*,-1%,4µM*,20µM*,12%,5.4µM*
O=C(CCN1C(=O)/C(=C/c2ccco2)SC1=S)Nc1ccc(C(=O)O)c(O)c1,-3%,.,-1%,.,-3%,7.6µM*
O=C(/C=C/c1ccc(Cl)c([N+](=O)[O-])c1)Nc1cccnc1,-10%,3%,0%,6%,7%,-11%
COc1ccccc1NC(=O)C1=C(C)Nc2nc(-c3ccco3)nn2C1c1ccccc1F (stereo not drawn),.,.,.,-9%,.,-5%
CCOC(=O)c1ccc(NC(=O)CSc2nnc(NC(=O)c3ccc(S(=O)(=O)N4CCOCC4)cc3)s2)cc1,3%,2%,11%,?,9%,1.7µM*
COC(=O)c1ccccc1NC(=S)NC(C)=O,-3%,5%,-1%,5%,6%,1%
O=C1NC(=S)N/C1=C\c1ccc(N2CCOCC2)cc1,23%,-7%,29%,18%,?,21µM*
CC(C)c1ccc(NC(=O)COC(=O)CSc2nnc(N)s2)cc1,3%,-1%,0%,2%,0%,15µM*
O=C(O)c1ccc(C(=O)O)c(C(=O)c2ccc(NC(=O)c3ccccc3)cc2)c1,-1%,.,-5%,.,-2%,19µM*
Cc1ccc(C(=O)Nc2ccccc2C(=O)NC(Cc2ccccc2)C(=O)O)cc1 (stereo not drawn),24%,6%,14%,13%,13%,11µM*
O=C(CN1CCCC1)Nc1ccccc1Cl,3%,5%,-2%,-8%,3%,4%
COc1cc(C(=O)Oc2ccccc2/C=N/NC(=O)c2ccc(Cl)cc2)cc(OC)c1OC,-24%,-1%,0%,-101%,?,6.7µM*
CCOc1ccccc1NC(=O)Cn1ccn(Cc2ccc(C)cc2)c(=O)c1=O,.,.,.,.,.,2%
Cc1cccc(C)c1NC(=O)/C(C#N)=C/c1ccc(-c2ccc(C(=O)O)cc2)o1,2.5µM*,.,0.63µM*,.,?,12µM*
CCOc1ccc2nc(N3CCCC(C(=O)NCCc4ccc(OCC)c(OCC)c4)C3)sc2c1 (stereo not drawn),.,.,.,15%,.,?
C=CCn1c(NCc2ccc(N(C)C)cc2)nc2ccccc21,13%,2%,18%,30%,5%,24µM*
SMILES,Rab9 prom act,KinaseGlo FLuc,NPC1 prom act,SMN2 splice up,ELG1 genotoxic,FLuc modulator
COc1ccc(-c2cccc(C(=O)Nc3cccc(C(=O)O)c3)c2)cc1,3.2µM*,-2%,3.2µM*,14µM*,?,12µM*
COc1c(C)cccc1C(=O)Nc1ccc(CN2CCOCC2)cc1,2.5µM*,-1%,3.2µM*,16µM*,?,17µM*
COc1ccc(-c2ccnc(-c3ccc(O)cc3)n2)cc1,-5%,3%,-33%,21%,?,?
COc1cc(/C=C2/C(=O)c3cccc([N+](=O)[O-])c3C2=O)c(Br)cc1O,-9%,11µM*,-4%,?,-6%,?
O=C(CN(C(=O)CCC(=O)Nc1ccccn1)c1ccc(F)cc1)NCc1ccc(F)cc1,-9%,.,8%,.,-5%,1%
Cc1ccc(-n2ncc3c(N4CCCC4)ncnc32)c(C)c1,?,-2%,?,-17%,-7%,?
CCCc1cc(C(=O)Nc2ccc(CC)cc2)no1,1.6µM*,.,3.2µM*,.,?,4.8µM*
Cc1cc(C(=O)COC(=O)c2cccc(S(=O)(=O)N(C)C)c2)c(C)n1CC1CCCO1 (stereo not drawn),3.5µM*,.,?,.,10%,0.95µM*
CC(SCc1cc(=O)n2c([nH]c3ccccc32)c1C#N)C(=O)O (stereo not drawn),-7%,10%,5%,-16%,-4%,?
Cc1ccc(-n2nc3c(N4CCCC(C(=O)NCc5ccc(Cl)cc5)C4)nnc(C)c3c2C)cc1 (stereo not drawn),.,.,.,.,.,-15%
Cc1ccc(-c2noc(C3CCCN(C(=O)c4ccccc4)C3)n2)o1 (stereo not drawn),?,-5%,?,?,9.2µM*,19µM*
Cc1ccc(/C=C2\SC(=S)N(CCCC(=O)N3CCOCC3)C2=O)cc1,-18%,.,-1%,.,-12%,21µM*
COc1ccc(-n2c(=O)c3c4c(sc3n(Cc3ccc(C(C)(C)C)cc3)c2=O)CCC4)c(OC)c1,.,.,.,?,.,1%
COc1cc(NC(=O)c2ccccc2Cl)c(OC)cc1NC(=O)CN1CCCCC1,-1%,-2%,-1%,.,0%,-7%
CN(C)S(=O)(=O)c1ccc(C(=O)Nc2nnc(SCc3ccccc3)s2)cc1,-1%,-5%,2%,8%,3%,-1%
CCN(CC)c1ccc(C(=O)NNC(=O)CNC(=O)c2cccs2)cc1,0%,.,-1%,.,-2%,?
COc1ccccc1NC(=O)CSc1nnc(-c2ccccc2C)o1,.,.,.,.,.,-16%
Nc1ccc(Nc2nc(-c3cc4ccccc4oc3=O)cs2)cc1,?,-1%,?,?,?,2.4µM*
O=C(NCCc1ccc(Cl)cc1)C(=O)NCC(c1cccs1)S(=O)(=O)c1cccs1 (stereo not drawn),.,.,.,.,.,3%
O=C(NCCc1ccccc1)c1noc2c1CCCCC2,3.5µM*,-4%,2.5µM*,?,?,8.5µM*
CC(C)c1ccc(/C=C(\NC(=O)c2ccccc2)C(=O)NCCCN2CCOCC2)cc1,0%,.,-2%,.,0%,0%
Cc1nc(-c2ccccc2)sc1C(=O)/C=C/c1ccc(Cl)cc1,0%,-1%,-3%,-24%,-7%,-16%

# Bioassay records from PubChem BioAssay.
